Measurements as given in PubChem BioAssay (NCATS).
Results filed as inconclusive are left out. Where a call stands in place of a potency, no number is given. Activity calls are given as the source filed them. Calls come from the whole dose curve; as a rule, active = well fitted inhibition curve with a large enough effect; inconclusive = small, poorly fitted or top-dose-only effect; inactive = flat fitted curve, though single readings scatter.

Test system: CP305
Test: qHTS profiling for inhibitors of Plasmodium falciparum proliferation (AID 504749); note: nearly all actives have a fitted effect of over 60% in size
Conditions: P. falciparum in erythrocytes, SYBR Green DNA, 72 h; series mostly up to 28.7 µM
How it was run: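 Parasite proliferation within erythrocytes, 72 h exposure. Endpoint: SYBR Green I fluorescence after overnight lysis at room temperature. Controls: 0.29 uM artemisinin, DMSO.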
Potency is the fitted concentration of half-maximal effect.

Structure (SMILES)	Potency
Cc1ccccc1	inactive
CC1(C)S[C@@H]2[C@H](NC(=O)[C@@H](NC(=O)N3CCNC3=O)c3ccccc3)C(=O)N2[C@H]1C(=O)O	inactive
CC1=C(/C=C/C(C)=C/C=C/C(C)=C/C=C/C=C(C)/C=C/C=C(C)/C=C/C2=C(C)CCCC2(C)C)C(C)(C)CCC1	inactive
CCCC(=O)O[C@]1(C(=O)CCl)[C@H](C)C[C@@H]2[C@H]3CCC4=CC(=O)C=C[C@]4(C)[C@@]3(F)C(=O)C[C@@]21C	4260 nM (active)
CCC(=O)NCCC1CCc2ccc3c(c21)CCO3 (stereo unspecified)	inactive
Cc1cc(C(=O)NNCc2ccccc2)no1	inactive
Cc1ccccc1OCC(O)CNCCOc1ccc(C(N)=O)cc1 (stereo unspecified)	inactive
CCCCCCCCCCCCCC[n+]1ccc(C)cc1	2390 nM (active)
COC(F)(F)C(Cl)Cl	inactive
CCCCCCCCCCCC[n+]1ccc2ccccc2c1	757 nM (active)
O=C(O)CCC(=O)C(=O)O	inactive
O=C(O)CN(CCN(CC(=O)O)CC(=O)O)CC(=O)O	inactive
COc1ccc2c3c1O[C@H]1C[C@@H](O)C=C[C@@]31CCN(C)C2	inactive
C=CCSSSCC=C	inactive
COC(C(=O)C(O)C(C)O)C1Cc2cc3cc(OC4CC(OC5CC(O)C(O)C(C)O5)C(O)C(C)O4)c(C)c(O)c3c(O)c2C(=O)C1OC1CC(OC2CC(OC3CC(C)(O)C(O)C(C)O3)C(O)C(C)O2)C(O)C(C)O1 (stereo unspecified)	1510 nM (active)
CCNC(=O)[C@@H]1CCCN1C(=O)[C@H](CCCN=C(N)N)NC(=O)[C@H](CC(C)C)NC(=O)[C@@H](Cc1c[nH]c2ccccc12)NC(=O)[C@H](Cc1ccc(O)cc1)NC(=O)[C@H](CO)NC(=O)[C@H](Cc1c[nH]c2ccccc12)NC(=O)[C@H](Cc1cnc[nH]1)NC(=O)[C@@H]1CCC(=O)N1	7570 nM (active)
